Whole data set: some 1,800 sequences, median “median log2 fold change of GCK-ALFA target abundance (FLAG IP / Myc IP barcode read proportion)” near 0.14, cut for the lowest 2% near -0.84. Many of the other results were omitted from the sample, so the lowest values are more common in it than they were.
T1: TRAF2, Q12933
T1 chain: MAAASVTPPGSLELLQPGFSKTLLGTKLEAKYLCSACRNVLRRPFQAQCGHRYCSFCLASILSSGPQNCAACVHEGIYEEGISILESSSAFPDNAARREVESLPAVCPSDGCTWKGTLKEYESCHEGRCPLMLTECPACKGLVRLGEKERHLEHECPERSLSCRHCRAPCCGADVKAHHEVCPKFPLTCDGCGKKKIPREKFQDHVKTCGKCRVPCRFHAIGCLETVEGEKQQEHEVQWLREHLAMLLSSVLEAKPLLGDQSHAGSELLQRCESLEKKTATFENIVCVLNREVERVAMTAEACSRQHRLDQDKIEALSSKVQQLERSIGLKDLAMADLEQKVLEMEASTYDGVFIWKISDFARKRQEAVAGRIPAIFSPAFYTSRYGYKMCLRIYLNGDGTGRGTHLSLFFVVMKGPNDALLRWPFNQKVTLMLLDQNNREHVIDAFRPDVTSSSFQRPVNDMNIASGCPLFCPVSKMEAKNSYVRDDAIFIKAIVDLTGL

B1: traf2_out_11_169_847 (protein)
chain: EQEEKNRQIIDKALELEDKAKEELKKHALALAREAGLDVAEVEAIFEKHKGKSLSAIAAALIRWFREQGKEEAAAAVEAKYEELKEEINKKMTEFLKELE
B2: traf2_out_11_169_812 (protein)
chain: EEKEKNRKINDFALELNDEAKKELLKHAKALAKKAGLDVAEVEAIFEKHKNSSLSAVAAALIAYFKSKGKEEEAAAVLAKYEELKEEINKKVTEKIKELE
B3: traf2_out_17_178_1659 (protein)
chain: NKEEARAEISAATDELIDLTEATADRLLAILEADGTASPEELAALREARRLGSATTTRALMEAAVPRSPRSAEVAALLDDFTKRSGELAKKIAEAYKKYE
B4: traf2_out_8_174_2574 (protein)
chain: SERERLRIVSEVLTEFADILDEAEERLEALKDLPLEELRKESQKILDEALKRIDEIEERRVKEVDEETAELIRRAARSAKQQLRNMVEGTIKRKELREKA
B5: traf2_out_11_169_824 (protein)
chain: AEAERNRKINDKALELNDKAKEKLKEFALELAKKAGLDVEEVKAIFEKHKGASLSAIAAALIEYFRSKGKEEEAEAVLKKYEELKDEINKEMAKFLKELE
B6: traf2_out_12_165_941 (protein)
chain: SMRERTEEIVRRAEEEIRRIADAAIAEIRANPDLTPEEVAALRERAVDEMVEVRQRALNELYKAGASIDELAEASERLRRVFDEARARLDAAAAEHLAAR
B7: traf2_out_11_169_848 (protein)
chain: EEEEKNRKIIDKALELNDKAKEELRAHALALAKKAGLDTAAVEAIFEANKGKSLSAVAAALIAWFKAQGKDAEAAAVEAKYEELKEKINKEMTKFLKELE
B8: traf2_out_6_169_2491 (protein)
chain: SMAEELKKEAERHLKTAKELYEIAKTIYNQAINNKNYENIDDYIEALETIKNAYKHHYDKAIEYYKKLGNEEEAEKLEKEKEKKLKEIDEMIKKLKELKK
B9: traf2_out_14_17_1291 (protein)
chain: DIIEKLEEILKTAKELAKKYPELKLELTQLERKAESALVLAEMYEEDPSYKPELIQGLKNLIKLAKEVAEKLKPISAEAVKKLEEMEETAKEILKEVEAE
B10: traf2_out_20_3_2179 (protein)
chain: EELEEELEEELEEALELIKEAAKLADEETAKKLEELAERLKESRELSYEDRLVELSEIRRELLELAEAAKAAGKEELAAVLEEAAEELNEAMNLVYEIIE
B11: traf2_out_20_38_2002 (protein)
chain: SMEEEEEERLKEIIDVANEAYDEATERIEALRAAGKSVEEIAAIVRAEVAELLDAAGLEEERDELLADIDRALSSPDALRLFARILARARALVKQKELNE
B12: traf2_out_20_38_2003 (protein)
chain: SEEEEEERKLEEIIEVANEAYDEATERIAAMVAAGKTVEEIAAEVRAEVTRLLDAAGLEEERDELLADIDRALASPNALRLFARILARARALVKQKELNK
B13: traf2_out_13_95_1094 (protein)
chain: SKEVAEKIMEIADKMLDESLEVLKKLLEEMKKKGKLEEEIKEVLELAENQSINEAIHKLKELAKKYPEVKELLEKAIEELEEIRRKAGKEVAKILKEEKE
B14: traf2_out_8_174_2572 (protein)
chain: DEEKRLKVVADFSTEMADILDEFEEELKKASDLPLEELKKKAEELKKEALEKIDKLKKEWEAKVDEETAKLVQRAANSAKQQIENMAKGAILRKELEDAA
B15: traf2_out_16_177_1462 (protein)
chain: ELDKIMDRIVVLSKIKRAAEYAIENKKEEAEKYLKEAEKEAEEAGDEEGLKKIKELKELMEKNTEEAKKKLKELAKEAQKEAGKLVDEAEALLKARAAAE
B16: traf2_out_20_38_2031 (protein)
chain: SEEEEEKKRLEEAIKVANDAYDRYTERFAALRAAGRTVEEMAAETRAEVRELLTAAGLEEEAEELIADIDLALGSPEAERLLVRILARAEALVWQKKKNE
B17: traf2_out_11_169_830 (protein)
chain: EEAEKNRKINDFALELEEKAKEEFKKFVLELAKEEGLDVEEIKKIFEENKNKSLSAIAAAVIEYFKSKGKEEAAEKVLKKYEELKEKINKEATEKIKELE
B18: traf2_out_6_156_2413 (protein)
chain: MVEKIFEETLKKVEELIKKLSKASEEKKISYISKIAGTVYKALQQLREAGASLEEIKEFSERLKKEIEKLLKEAGLDEKTRNLVLSSVNAVFTVAIEEAK
B19: traf2_out_18_167_1822 (protein)
chain: SAETEAEIERLTDELVRVSEIRRLALLALEALRTDPAAADAARDALIAALNEVPEFRPDAAALRAAPRAELPALLERIAERAQRRAQELYERREELKKKQ
B20: traf2_out_3_89_2308 (protein)
chain: MEERKKTIEEMEKQMEAYVKGFEKSAKFVAKQMLADGMSLDTLRGVLEAAKSALLEVLRETAKERGLSEEEIEKLLKKAEEELNKVVDEVVADAAAKRAA
B21: traf2_out_6_156_2410 (protein)
chain: MVDAIFKEALEKIEKEIKKLSEASEEKKIKYISNIAGTVYRALQQLRDAGASLAEIEAFAKKLKAEIEKKLKEAGLPEDTINLVLSSINAVFDVAIADAK
B22: traf2_out_13_95_1152 (protein)
chain: SKELAEKINQIADDMLDQVEAKLQALLEKMKAAGKGVEEVQKALDLARYRSVNEAIALLEELSKKYPEFKELFDATIKEIKAIIREAGRKVAELIKEEEA
B23: traf2_out_11_131_656 (protein)
chain: MDAVAMAESAAERVDERLEIAKTLSPEERLRLARQSLDSLEALAEYLKEHVKEMSKEDVEKAAKILRESAEKILEFSPEVEEEAKEVEEAIKKLLEAAKA
B24: traf2_out_20_38_2032 (protein)
chain: SEEEEEERRLEEAIEVANEAYDRYTARFEEWQAAGKTVEEIAEETKKEVKELLEKAGLEEEAKILIEDIDLALSSPDAVRLLVRILARAEALVWQKEKEK
B25: traf2_out_19_16_1989 (protein)
chain: SKEEAEKLKKEMNKYLDEALELAKEAVENLDELSREELMDKLVEISELMRKAKELLQKYLELNKDDEEERKKVTEEFDKKYDEIMKLMTIIVKKIEELLK
B26: traf2_out_11_155_670 (protein)
chain: SEKQKLNNELVNELTEIADELKEKVEKILKEAAAAHPEHAEELAAVIASGKTLSGRSFARLAAQKFRELGLEEEAKKVEELLEEAQKKMNEVVKKYEEKL
B27: traf2_out_3_89_2310 (protein)
chain: GAERERTIEEMRREMERYIRGFRKSAERVAKEMLEDGMSLETLRGVLEAAKSALLEVLRERMRERGLSEEEIEELLEEAGRELDKVVEEVVAEAEERRKA
B28: traf2_out_17_162_1600 (protein)
chain: SELEKFKEKIEKELEELEKERKELEKKLKEIDSLSKEELTDLLVEASEKRRKALELLEKLEENKEKLDKEFYEKYKKRAEEIAEEFQRIANEIMKKLEEK
B29: traf2_out_20_38_2010 (protein)
chain: SEEEKEKEKLEKLVEVANEAYDKYSAEFEKWKAEGKTVEEIAEEVKKRVKEKLSAAGLEEEAKILIEDIDLALSSPNAWRLLVRTLARADALVKQKELNK

Target: T1, TRAF2, Q12933
Assay: median log2 fold change of GCK-ALFA target abundance (FLAG IP / Myc IP barcode read proportion) (log2 ratio); each designed protein is fused to an ALFA-tag nanobody in HEK293 cells to bring the named protein to FLAG-tagged glucokinase (GCK); Myc marks an untargeted standard; higher = target protein stabilised (more abundant)
Details: target protein: 3xFLAG-MCP-GCK-ALFA reporter; HEK293 landing pad (RPLP)
Summary of the method: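 Sequencing of reverse-transcribed, amplified circular RNA barcodes from anti-FLAG and anti-Myc immunoprecipitates provided the readout for an ALFA-nanobody-fused binder library recombined into HEK293 landing-pad cells. Those cells were induced with 2 μg mL^−1 doxycycline, transfected with a plasmid expressing a FLAG-tagged target and a Myc-tagged standard, and lysed after 48 h. Target abundance is the per-binder median log2 ratio of FLAG to Myc barcode read proportions. Only barcodes at a proportion of ≥10^−7 in both replicates and binders with ≥3 barcodes per replicate were kept, with a 10^−6 pseudocount added before the two replicates were pooled.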

| Binder | median log2 fold change |
| --- | --- |
| B1 | -0.218 |
| B2 | 0.302 |
| B3 | 0.0548 |
| B4 | -0.187 |
| B5 | 0.0712 |
| B6 | -0.0195 |
| B7 | -0.138 |
| B8 | -0.373 |
| B9 | 0.128 |
| B10 | -0.145 |
| B11 | -1.43 |
| B12 | -0.767 |
| B13 | -0.0821 |
| B14 | 0.209 |
| B15 | -0.0546 |
| B16 | -0.852 |
| B17 | 0.00164 |
| B18 | 0.231 |
| B19 | 0.336 |
| B20 | -0.103 |
| B21 | 0.298 |
| B22 | -0.574 |
| B23 | 0.344 |
| B24 | -1.23 |
| B25 | 0.137 |
| B26 | 0.263 |
| B27 | -1.13 |
| B28 | 0.0488 |
| B29 | -1.49 |

Source: the supplement of paper PMC12632987
